Each structure is given as a SMILES string. Calls of active or inactive are those of the source. How the calls were made is not given here.

This assay concerns the target Lethal factor (Bacillus anthracis) (UniProt P15917). The assay can be described thus: Bacillus anthracis lethal factor inhibition, microsphere flow cytometry protease assay, validation at 10 µM (AID 588461). As to conditions: multiplex microsphere protease cleavage assay, stronger effect = higher value.
Take `O=C(CSCc1ccccc1)NCCCN1CCOCC1`: the inhibition is -8.8% (inactive).
To `NC(=O)c1c(-c2ccccc2)oc2ccc(O)cc12` belongs -5.1% (inactive); to `Cc1ccc2nc(N=C(N)N)nc(C)c2c1`, -12.1% (inactive).
As to `Cc1ncc(C(=O)O)c(C(=O)O)c1N`, the inhibition is 2.4% (inactive).
Consider `Cc1ccc2[nH]c3c(c2c1)CCNC3=O`, for which the inhibition was -6.6% (inactive).
The same measure for `CCCn1c(=O)c2[nH]c(C3CCCC3)nc2n(CCC)c1=O`: -1.9% (inactive); for `Cc1cccc(Oc2coc3cc(OC(=O)c4cncc(Br)c4)ccc3c2=O)c1`: 2% (inactive); for `CCC(=O)Nc1ccc(C(=O)N2CCN(C(=O)c3ccco3)CC2)cc1`: -2.7% (inactive).
To `CC(=O)OC[C@H]1O[C@@H](n2ncc(=O)[nH]c2=O)[C@H](OC(C)=O)[C@@H]1OC(C)=O` belongs 3.7% (inactive); to `Cc1ccc(C(=O)Nc2ccc(O)cc2C(=O)O)cc1C`, 0.9% (inactive).
To `CCCCNC(=O)NS(=O)(=O)c1ccc(C)cc1` belongs 1% (inactive).
With `CCSC(=O)CCCCCCCCCCCO`, the inhibition is 14.5% (inactive).
For `CC1=CC(C)(C)N2C(=O)C3(NCCc4c3[nH]c3ccccc43)c3cc(C)cc1c32` (configuration not stated), the inhibition was 0.2% (inactive).
As to `NS(=O)(=O)c1cc2c(cc1Cl)NC(C1C[C@H]3C=C[C@@H]1C3)NS2(=O)=O` (some centres not stated), the inhibition is -3.2% (inactive).
The same measure for `COc1ccc(C)cc1S(=O)(=O)Nc1ccc(F)cc1`: 0.5% (inactive); for `C=CCNC(=S)N1CCc2c([nH]c3ccccc23)C1C` (configuration not stated): 0.1% (inactive).
To `CCOC(=O)c1ncn2c1CN(C)C(=O)c1cc(F)ccc1-2` belongs -2.7% (inactive).

For orientation: inhibition means the relative decrease from the control value, in per cent.
